Measurements from ChEMBL document CHEMBL1157539, “Thousands of chemical starting points for antimalarial lead identification” (Nature, 2010).

These compounds were tested on Plasmodium falciparum (assay: GSK_TCMDC: Inhibition of Plasmodium falciparum Dd2 in whole red blood cells, using parasite LDH activity as an index of growth. Test compounds present at 2uM).
Assay type: functional

In order of rising Inhibition:
1. CC1(C)N=C(N)N=C(N)N1c1ccc2ccccc2c1.Cl  0%
2. CCc1nc(N)nc(N)c1-c1ccc(F)c(F)c1  0%
3. COCCOc1nc(N)nc2ncc(Cc3cc(OC)ccc3OC)c(C)c12  0%
4. Cl.NC1=NC2(CCCC2)N(c2ccc(Cl)cc2)C(N)=N1  0%
5. O=C(/C=C/c1ccc(Cl)cc1)NCCCCCN1CCCC(C(=O)Nc2cccc(Cl)c2)C1 (stereo unspecified)  4%
6. Cc1ccc2[nH]c(-c3ccccc3N)cc2c1  8%
7. COc1ccc(-c2ccc(NC(=O)c3cccc(C#N)c3)cc2)cc1CN(C)C.O=C(O)C(F)(F)F  10%
8. Cl.O=C1CSc2ccc(CNC3CCN(CCc4c(F)cnc5ccc(F)cc45)CC3)nc2N1  16%
9. COc1ccc(-c2ccc(NC(=O)c3ccc(F)cc3)cc2)cc1CNC(C)C.O=C(O)C(F)(F)F  28%
10. COc1cc2c(cc1C(F)(F)F)N(C(=O)Nc1cc(Br)cc(-c3cccnc3)c1)CC2  34%
11. COc1ccc2nccc(NC(=O)C3(O)CCC(NCc4ncc5c(c4Cl)OCCO5)CC3)c2n1.Cl (stereo unspecified)  59%
12. O=S(=O)(c1ccccc1)C1CC1  65%
13. O=C(Nc1ccc([N+](=O)[O-])cc1Br)c1cc2ccccc2nc1Cl  68%
14. O=C(Nc1ccc(OC2CCN(Cc3ccsc3)C2)c(Cl)c1)c1ccc(F)cc1.O=C(O)C(F)(F)F (stereo unspecified)  73%
15. CC1CCCN(Cc2cc(Cl)cc(Cl)c2O)C1 (stereo unspecified)  77%
16. Cc1ccccc1C1CCN(c2ccc(NC(=O)c3ccc(Cl)nc3)cc2)CC1.O=C(O)C(F)(F)F  82%
17. C=CCc1ccccc1OCC(O)CN(C1CCCCC1)C1CCCCC1.Cl (stereo unspecified)  84%
18. COc1cccc(CNc2noc(-c3c(-c4ccccc4)noc3C)n2)c1OC  86%
19. CC(C)(c1ccccc1)c1ccc(O)c(CN2CCOCC2)c1  88%
20. Cc1cc(C)n2nc(C(=O)Nc3cc(C(F)(F)F)ccc3N3CCOCC3)nc2n1  91%
21. Br.CC1(C)NC(N)=NC(=N)N1OCCCc1ccc(Cl)cc1Cl  95%
22. Br.COc1cccc(OC)c1OCCCON1C(=N)N=C(N)NC1(C)C  96%
23. CCOC(=O)C(NC(=O)Cc1ccccc1)C(C)C (stereo unspecified)  98%
24. O=C1C(=Cc2c(O)ccc3ccccc23)SC(=NCc2ccccc2)N1Cc1ccccc1  98%
25. O=C(O)c1ccc(-c2c[nH]c3ncc(-c4ccc(Cl)cc4)cc23)cc1  99%
26. COc1ccc2c(c1)nc(CNC(=N)N)n2Cc1ccc(Cl)cc1.Cl  99%
